Assay results published in PubChem BioAssay AID893 (National Center for Advancing Translational Sciences (NCATS), 2007).
Values joined by “and” are separate entries in the source; they are usually repeats but may differ in a detail not shown here. Identical values can stand only once. Out of some 75,000 compounds screened, about 5,700 (7.6%) were called active. Entries that show only a call come without a potency. Roughly 7% stayed inconclusive and do not appear here. Only a selection was taken, and actives are over-represented in it overall. Values without a mark were called inactive. Calls follow the shape of the dose curve; as a rule, active = well fitted inhibition curve with a large enough effect; inconclusive = small, poorly fitted or top-dose-only effect; inactive = no such curve, though single readings can be large or run the other way.
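Also: the protocol describes HADH2 (HSD17B10) and not the HSD17B4 of the title; nearly all actives have a fitted effect of over 70% in size.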
Potency is read from the fitted curve at half-maximal effect.

The compounds below were run against 3-hydroxyacyl-CoA dehydrogenase type-2 (Homo sapiens) (UniProt Q99714) (assay: qHTS Assay for Inhibitors of HSD17B4, hydroxysteroid (17-beta) dehydrogenase 4). Settings: recombinant HSD17B10, NADH fluorescence kinetic; series mostly up to 57.1 µM.
Procedure, shortened: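 Activity followed as NADH fluorescence increase (ex 360, em 450 nm) every 30 seconds for 4 min, using final 90 uM beta-hydroxybutyryl CoA and 1 mM NAD+. Recombinant His-tagged enzyme, 20 nM, pH 9.0 Tris buffer, 15 min compound preincubation.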
COc1ccc(C(=O)n2nc(-c3ccc(Cl)cc3)nc2N)cc1OC was tested, and the Potency was “inactive”.
CCC1=C(OC(=O)N(CC)CC)N2C(=O)OC(=NCCc3c[nH]c4ccccc34)[C@]2(C)[C@H]2C1=CC[C@H]1C(=O)N(CC)C(=O)[C@H]12 was tested, and the Potency was “inactive”.
With COc1ccc(-c2nc(CS(=O)CC(=O)NCc3ccccn3)c(C)o2)cc1 (centres undefined) the Potency was “inactive”.
In the case of O=c1[nH]c(-c2cccs2)nc2ccccc12, the Potency is reported as “inactive”.
For O=C(CSc1nnc2ccccn12)c1ccccc1, the Potency was “inactive”.
With COc1ccc(-n2c(=O)c(C)nc3cnc(N4CCOCC4)nc32)cc1 the Potency was “inactive”.
FC(F)(F)c1cc(-c2ccco2)nc(N2CCOCC2)n1 was tested, and the Potency was “inactive”.
In the case of CCCCNC(=O)c1c[nH]c2ccc(S(=O)(=O)Nc3ccc(OCC)cc3)cc2c1=O, the Potency is reported as “inactive”.
In the case of COc1ccc2oc(=O)c(C(=O)O)cc2c1, the Potency is reported as “inactive”.
Compound COc1ccc2[nH]c3cc4c(=O)c5cc(OC)ccc5[nH]c4cc3c(=O)c2c1 has an activity change, negative = inhibition of 3.71% [at 11.4 µM].
In the case of COc1cc(-c2nc(-c3ccncc3)no2)cc(OC)c1OC, the Potency is reported as “inactive”.
For Cc1nc2cnc(Nc3ccccc3)nc2n(Cc2ccc(F)cc2)c1=O, the Potency was “inactive”.
O=C(c1cccc(C(=O)N2CCN(c3ccc(F)cc3)CC2)c1)N1CCN(c2ccc(F)cc2)CC1 was tested, and the Potency was “inactive”.
With COC(=O)c1ccccc1NC(=O)c1ccccc1NS(C)(=O)=O the Potency was “inactive”.
For O=C(O)c1ccc(-n2cccc2)cc1O, the Potency was 31.6 µM (active).
For COCCn1c(=O)c(CCc2ccccc2)nc2cnc(N3CCNCC3)nc21, the Potency was 31.6 µM (active).
Cc1cc(NC(=O)c2cc(-c3cccs3)on2)nn1Cc1ccc(Cl)cc1 was tested, and the Potency was “inactive”.
In the case of O=C(Nc1nnc(CCc2ccccc2)s1)C1CCCO1 (centres undefined), the Potency is reported as “inactive”.
For COc1cccc(-c2nc3cc(C)ccc3o2)c1, the Potency was 25.1 µM (active).
In the case of COc1ccc(N(Cc2cc3cc(OC)ccc3[nH]c2=O)S(C)(=O)=O)cc1, the Potency is reported as “inactive”.
For O=C(COc1ccc(S(=O)(=O)NCCc2ccccc2)cc1)N1CCCC1, the Potency was “inactive”.
With COc1ccc(C)cc1-n1nnnc1SCC(=O)c1cc(C)n(Cc2ccco2)c1C the Potency was “inactive”.
In the case of COC(=O)C1C(=O)CC(C)(O)C(C(=O)OC)C1c1ccc2c(c1)OCO2 (centres undefined), the Potency is reported as “inactive”.
COc1ccc(-c2oc3cc(OC)ccc3c2C(=O)c2ccc(C#N)cc2)cc1 was tested, and the Potency was “inactive”.
With O=C(CS(=O)(=O)c1cn(Cc2cccc(F)c2)c2ccccc12)N1CCCCC1 the Potency was “inactive”.
With CCOC(=O)C1C(=O)NC(N2CCN(c3ccccc3)CC2)=NC1c1ccco1 (centres undefined) the Potency was “inactive”.
Cc1ccc(NC(=O)c2cc(-c3ccc(C)o3)nc3ccccc23)nc1 was tested, and the Potency was 31.6 µM (active).
In the case of c1ccc2c(Nc3ccncc3)nc(-c3ccoc3)nc2c1, the Potency is reported as 20 µM (active).
In the case of CCCn1c(=NC(C)=O)c(C(=O)OCC)cc2c(=O)n3ccccc3nc21, the Potency is reported as 20 µM (active).
In the case of COc1ccc(C(=O)NC(=O)CSc2nnc(-c3ccco3)n2-c2ccccc2)cc1, the Potency is reported as “inactive”.
In the case of COc1ccc(CCNC(=O)c2ccco2)cc1, the Potency is reported as “inactive”.
With C=CCOC(=O)COCCC(C)C the Potency was “inactive”.
In the case of COc1ccc2[nH]cc(CCNc3nc(-c4cccc(NS(C)(=O)=O)c4)nc4ccccc34)c2c1, the Potency is reported as “inactive”.
For CN(C)/C=N/c1cc(=O)n(C)c(=O)n1CC1CC1, the Potency was “inactive”.
CCOc1ccccc1C1C(C(=O)OC)=CN(C)C=C1C(=O)OC was tested, and the Potency was 25.1 µM (active).
With COc1ccccc1N1CCN(C(=O)CSc2nnc(-c3ccoc3C)o2)CC1 the Potency was “inactive”.
CC(=O)C1C(c2ccc(Cl)cc2)NC(=O)NC1(O)C(F)(F)F (centres undefined) was tested, and the Potency was “inactive”.
For CCC[C@@H]1C[C@@]1(CCC)C(NS(=O)(=O)c1cccc2cccnc12)c1ccc(Cl)cc1 (some centres undefined), the Potency was “inactive”.
COCC(=O)N1CCC2(CCCN(c3ccccc3)C2)CC1 was tested, and the Potency was “inactive”.
In the case of O=C(CSC1=Nc2ccccc2C2=NC(c3ccccc3)C(=O)N12)NCC1CCCO1 (centres undefined), the Potency is reported as 31.6 µM (active).
In the case of Nc1nc2nc(Cl)[nH]c2c(=O)[nH]1, the Potency is reported as “inactive”.
In the case of CC1(C)CC(=O)NC=C(c2ccccc2)C1, the Potency is reported as “inactive”.
With CC(C)=CCC/C(C)=C/CO/N=C1/C[C@@H](O)[C@@H](O)[C@@H]2[C@@H]3C(=O)N(C(C)(C)C)C(=O)[C@H]3CC[C@H]12 the activity change, negative = inhibition was 0.507% [at 11.4 µM].
CCOC(=O)C1CCCCN1Cc1ccc(OC)c(OC)c1OC (centres undefined) was tested, and the Potency was “inactive”.
For CN1CCN(S(=O)(=O)c2ccc(NC(=O)C3CCCO3)cc2)CC1 (centres undefined), the Potency was “inactive”.
For COc1ccccc1Cn1c(=S)[nH]c2cc(C(=O)N3CCN(C)CC3)ccc2c1=O, the Potency was “inactive”.
With CC1CCCCC1NC(=O)CSc1nnc(N)s1 (centres undefined) the Potency was “inactive”.
For COc1ccc(C2N=C(N)N=C(N)N2c2ccccc2)cc1OC (centres undefined), the Potency was “inactive”.
With O=C1C(c2ccccn2)=[N+]([O-])c2ccccc21 the Potency was “inactive”.
For c1ccc(-c2cn3cccnc3n2)cc1, the Potency was 25.1 µM (active).
In the case of CCC(C)NC(=O)C1CCC(=O)N1Cc1ccc(C)cc1 (centres undefined), the Potency is reported as “inactive”.
Cc1nc2ccccc2c2oc(C(=O)NCC3CCCO3)cc12 (centres undefined) was tested, and the Potency was 31.6 µM (active).
With Oc1cc(O)c2c(c1)OC(c1ccc(O)c(O)c1)C(O)C2 (centres undefined) the Potency was “inactive”.
For CCCc1nc2ccccc2c(=O)n1NC(=O)c1c(O)c2ccccc2[nH]c1=O, the Potency was “inactive”.
For Cc1ccc(-n2ncc3c(N4CCN(c5ccc(F)cc5)CC4)ncnc32)c(C)c1, the Potency was “inactive”.
In the case of CC1OC2C(OC1C)N(S(C)(=O)=O)CCN2S(C)(=O)=O (centres undefined), the Potency is reported as “inactive”.
For O=C(O)CS(=O)c1ccc2c3c(cccc13)C(=O)c1ccccc1-2 (centres undefined), the activity change, negative = inhibition was -2.63% [at 11.4 µM].
For CC(=O)Oc1cccc(N2C(=O)C3CC=C(Cl)CC3C2=O)c1 (centres undefined), the Potency was “inactive”.
With c1cncc(-c2nc(N3CCNCC3)c3ccccc3n2)c1 the Potency was “inactive”.
In the case of COC(=O)[C@@]1(Cc2ccc(F)cc2)[C@@H]2[C@@H](CC(=O)[C@H]2CC(=O)C(=O)N2CCCC2)CN1C(=O)c1ccccc1, the Potency is reported as “inactive”.
COc1ccc(C(=O)Nc2nncs2)c(OC)c1 was tested, and the Potency was “inactive”.
Cc1cc(C)n(-c2nc(SCC(=O)N3CCCC3)c3c4c(sc3n2)CCCC4)n1 was tested, and the Potency was “inactive”.
For O=C(CCCOc1ccccc1)Nc1cccc(C(=O)O)c1, the Potency was “inactive”.
In the case of COc1ccc(OC)c([C@H](O)CNC(=O)CN)c1, the Potency is reported as “inactive”.
COC(=O)c1ccc2c(=O)n(CC3CCCO3)c(=S)[nH]c2c1 (centres undefined) was tested, and the Potency was “inactive”.
Cc1ccccc1C(=O)O was tested, and the Potency was “inactive”.
O=C(O)c1cccc(S(=O)(=O)NCCO)c1 showed an activity change, negative = inhibition of 10% [at 11.4 µM].
With CCOC(=O)C1CCCN(C(=O)c2ccc(CS(=O)(=O)c3ccc(Br)cc3)o2)C1 (centres undefined) the Potency was “inactive”.
With Cn1c(=O)c(CCc2ccccc2)nc2cnc(Nc3ccccc3)nc21 the Potency was “inactive”.
With C/C(=C\C(=O)c1cccnc1)Nc1ccc(C)c(C)c1 the Potency was “inactive”.
In the case of CS(=O)(=O)N1CCC[C@@]2(CCN(c3ccncc3)C2)C1, the Potency is reported as “inactive”.
Work on CC(C)CN1CCc2nc(-c3ccccc3)c3c(c2C1)COC(C)C3 (centres undefined) yielded an activity change, negative = inhibition of -2.26% [at 11.4 µM].
In the case of CCCC(=O)Nc1cc(OCC)c(NC(=O)NC2CCCCC2)cc1OCC, the Potency is reported as “inactive”.
In the case of Cc1ccc2c(c1)N(CCCC(=O)NCc1cccnc1)C(=O)CO2, the Potency is reported as “inactive”.
C/C(CCN1CCCCc2nc(C)c(C)cc21)=N\O[C@@H](C)c1cn([C@@H]2COC[C@@H]2O)nn1 was tested, and the activity change, negative = inhibition was 0.914% [at 11.4 µM].
With COc1ccc(OC)c(C(=O)c2coc3ccc(O)c(CN4CCOCC4)c23)c1 the Potency was “inactive”.
In the case of O=C1CCc2cc(S(=O)(=O)N3CCC(C(=O)NCc4ccccc4Cl)CC3)ccc2N1, the Potency is reported as “inactive”.
With CC1C(O)CC2C(C(=O)O)=CO[C@@H](O[C@H]3OC(CO)C(O)C(O)C3O)C21 (some centres undefined) the Potency was “inactive”.
With O=c1cnc2cnc(Nc3ccccc3)nc2n1Cc1ccc(F)cc1 the Potency was “inactive”.
With CCC1=C(OC(=O)N(CC)CC)N2C(=O)OC(=NCC3CC3)[C@]2(C)[C@H]2C1=CC[C@H]1C(=O)N(CC(=O)OC)C(=O)[C@H]12 the Potency was “inactive”.
CCCc1nc2c(C)cc(-c3nc4ccccc4n3C)cc2n1Cc1ccc(-c2ccccc2C(=O)O)cc1 was tested, and the Potency was 31.6 µM (active).
O=C1CC(c2cccc(Br)c2)C2=C(CCCC2=O)N1 (centres undefined) was tested, and the Potency was “inactive”.
In the case of CC(C)(O/N=C(\C(=O)N[C@@H]1C(=O)N2C(C(=O)[O-])=C(C[n+]3ccccc3)CS[C@@H]12)c1csc(N)n1)C(=O)O, the Potency is reported as “inactive”.
For CC(C(=O)O)N1C(=O)c2cccc3cccc1c23 (centres undefined), the Potency was “inactive”.
With COc1ccc(C(=O)NCc2cn3ccccc3n2)cc1 the Potency was 31.6 µM (active).
In the case of Cn1cc(-c2nc3cncnc3n(-c3ccccc3)c2=O)c2ccccc21, the Potency is reported as “inactive”.
In the case of O=c1cc(-c2ccccc2)[nH]c2nc(Cl)ccc12, the Potency is reported as 7.94 µM (active).
With COc1c(C)c2c(c(O)c1C/C=C(\C)CCC(=O)O)C(=O)OC2 the Potency was 12.6 µM (active) and 25.1 µM (active).
In the case of O=S1(=O)CCN2C(=N1)SC1=C2CCN(Cc2ccccc2)C1, the Potency is reported as “inactive”.
With CCOC(=O)CCc1c(C)c2ccc(OCc3nn[nH]n3)c(C)c2oc1=O the Potency was 31.6 µM (active).
With OCCN1CCN(CC/C=C2\c3ccccc3Sc3ccc(C(F)(F)F)cc32)CC1 the Potency was “inactive”.
CCOC(=O)N1CCN(Cc2oc(CO)cc(=O)c2O)CC1 was tested, and the Potency was “inactive”.
CC(C)c1ccc2c([Si](C)(C)C)c3c(nc2c1)-c1cccc(=O)n1C3 was tested, and the Potency was “inactive”.
For CC(=O)N(CN1C(=O)C2CC=CCC2C1=O)c1cccc(Cl)c1 (centres undefined), the Potency was “inactive”.
With O=C(COc1ccccc1F)NC1CC1 the Potency was “inactive”.
COc1c(C(C)C)oc2cc3oc(=O)ccc3cc12 was tested, and the Potency was “inactive”.
With Cc1cc(C)c2c(n1)nn1c(N3CCN(c4cccc(Cl)c4)CC3)cc(C)nc21 the Potency was 3.16 µM (active).
In the case of CC(Nc1nc(N2CCCC2)nc2ccccc12)c1ccccc1 (centres undefined), the Potency is reported as 31.6 µM (active).
For NC(=O)COc1ccc2c3c(c(=O)oc2c1)CCCCC3, the Potency was 25.1 µM (active).
In the case of Cc1cc(C(F)(F)F)n2ncc(-c3ccccc3)c2n1, the Potency is reported as “inactive”.
For CN(c1ccc(C(=O)NCCC2=CCCCC2)cc1)S(C)(=O)=O, the Potency was “inactive”.
COc1ccc(C(=O)N/N=C2/C(=O)c3c(C)cc(C)cc3CC2(C)C)cc1 gave an activity change, negative = inhibition of 12.3% [at 11.4 µM].
CCc1cc(=O)oc2cc(C)cc(OC(C)C(=O)O)c12 (centres undefined) was tested, and the Potency was 31.6 µM (active).
For CCCNC(=O)C1CC(=O)N(c2ccc(OCC(=O)Nc3cccc(C)c3C)cc2)C1 (centres undefined), the Potency was “inactive”.
